Source: PubChem (National Center for Advancing Translational Sciences (NCATS))
GLP-1R agonist: qHTS of GLP-1 Receptor Agonists; Glucagon-like peptide 1 receptor (Homo sapiens), P43220; Potency, µM (titrated, usually from 45.6 µM), without a hit: at the highest dose activation, most hits filed as activators; 380,000 compounds, 0.007% hits; HEK293 GLP-1R CRE-luciferase, luminescence, 4-6 h; cells express a hypersensitive GLP-1R form; note: potency is the fitted concentration of half-maximal effect; % of control where 0% means no effect
Target sequence (P43220 whole entry, looked up): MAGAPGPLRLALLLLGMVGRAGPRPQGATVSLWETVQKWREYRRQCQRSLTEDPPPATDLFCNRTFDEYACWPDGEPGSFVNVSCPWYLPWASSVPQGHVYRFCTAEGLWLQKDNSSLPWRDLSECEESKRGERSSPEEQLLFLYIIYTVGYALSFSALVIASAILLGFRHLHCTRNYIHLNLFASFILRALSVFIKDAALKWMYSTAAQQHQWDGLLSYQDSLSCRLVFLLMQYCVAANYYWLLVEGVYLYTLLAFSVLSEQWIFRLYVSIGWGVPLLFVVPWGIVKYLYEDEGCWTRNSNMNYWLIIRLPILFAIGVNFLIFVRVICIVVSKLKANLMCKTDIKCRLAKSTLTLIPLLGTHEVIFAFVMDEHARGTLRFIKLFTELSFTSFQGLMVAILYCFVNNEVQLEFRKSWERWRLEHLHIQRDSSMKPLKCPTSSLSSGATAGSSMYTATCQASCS
LDHA inh: qHTS assay for inhibitors of human lactate dehydrogenase; 480,000 compounds, 0.15% hits; activity change, % (values are at about 110 or 230 µM); AID 1347041, 2019; purified LDHA, NADH/diaphorase-resazurin fluorescence; hits give low values; in the data active = activity change below about -30%; inconclusive = mostly about -25% to -30%;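 note: plate controls were DMSO wells for no effect and wells without enzyme for full effect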
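Enzyme activity of human lactate dehydrogenase 5 (2 nM; 0.06 mM NADH, 0.2 mM pyruvate, 5 min, RT) is measured via a resazurin/diaphorase fluorescence readout of residual NADH.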
p53 reactivation: qHTS assay for re-activators of p53 using a Luc reporter. H1299 p53-A138V BP100-luciferase reporter, luminescence, 24 h. Potency, µM (series often up to 92.2 µM), inactives show at the top dose activity change, positive = activation, actives largely listed as activators. 320,000 compounds, 0.063% hits. AID 504706, 2011; note: potency is the fitted concentration of half-maximal effect; % of control where 0% means no effect; nearly all actives have a fitted effect of over 45% in size
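H1299 (p53-null), stable ts p53-A138V + BP100-Luc; 1000 cells/well, Opti-MEM/10% FBS; cpd 4 pt, 1:5; 24 h, 37 deg C, 5% CO2; detection reagent 10 min RT; luminescence.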
ClpP mod: qHTS Assay for Activators of ClpP | purified B. subtilis ClpP, FRET peptide cleavage, 20 min | ATP-dependent Clp protease proteolytic subunit (Bacillus subtilis (strain 168)), P80244 | Potency, µM (titrated, usually from 57.5 µM), inactives show top-dose activity change, negative = active | AID 651965, 2013 | 340,000 compounds, 1.9% hits; active = well fitted falling curve with a large enough effect; inconclusive = small, poorly fitted or top-dose-only effect; inactive = no such curve, though single readings can be large or run the other way; note: potency is the fitted concentration of half-maximal effect; the source files actives as falling curves though it sought activators and does not explain the sign; nearly all actives have a fitted effect of over 65% in size
Target sequence (P80244 whole entry, looked up): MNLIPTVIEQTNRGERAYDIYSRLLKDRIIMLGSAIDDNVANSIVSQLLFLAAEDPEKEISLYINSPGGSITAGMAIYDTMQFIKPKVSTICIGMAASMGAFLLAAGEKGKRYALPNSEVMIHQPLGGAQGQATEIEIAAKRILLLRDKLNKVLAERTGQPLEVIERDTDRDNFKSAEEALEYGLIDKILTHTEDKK
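Purified B. subtilis ClpP, 10 microg/mL final in Tris/HCl pH8 with KCl, BSA, glycerol and Tween-20, cleaved an Abz/nitrotyrosine-quenched decapeptide. Fluorescence (ex 320, em 430) was read at 0 and 20 min at room temperature. Delta was normalized to 5.8 microM ADEP and DMSO/no-enzyme controls.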
GLP1R cytotox: qHTS of GLP-1 Receptor Inverse Agonists: Cytotox Screen; 410,000 compounds, 0.13% hits; HEK293 cAMP-luciferase reporter cells, luminescence, 24 h; Potency, µM (series often up to 38.3 µM), without a hit: top-dose activity change, negative = inhibition, most hits filed as inhibitors;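 note: loss of luciferase light is scored as toxicity; potency is the fitted concentration of half-maximal effect; % is set by controls: 0 for no effect and ±100 for the full control effect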
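Luminescence readout: signal drop marks cytotoxicity. Plated cells grew 12 h at 37 °C, 5% CO2, received 23 nL compound for 24 h, then got luciferase reagent, read after 12 min at RT.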
GLP1R inv ag: qHTS of GLP-1 Receptor Inverse Agonists (Inhibition Mode); Glucagon-like peptide 1 receptor (Homo sapiens), P43220; HEK293 GLP-1R CRE-luciferase, luminescence, 24 h; GLP-1R form is constitutively active; Potency, µM (series often up to 38.3 µM), for the others: top-dose activity change, negative = inhibition, hits mostly inhibitors; 410,000 compounds, 1.6% hits; AID 624417, 2012; note: potency is the fitted concentration of half-maximal effect; % is set by controls: 0 for no effect and ±100 for the full control effect; nearly all actives have a fitted effect of over 55% in size
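Inverse agonists were sought by their lowering of basal cAMP reporter luciferase output in HEK293 cells stably carrying constitutively active human GLP-1R, after 24 h compound treatment.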
An asterisk follows results filed as active; ! = a repeat was not active. Shown are actives, neighbours in structure and some others; about 2.9% of the full set was active somewhere. Unless noted, calls come from the whole dose curve; as a rule, active = well fitted curve in the direction sought with a large enough effect; inconclusive = small, poorly fitted or top-dose-only effect, or another doubt; inactive = no such curve, though single readings can be large; an effect the other way counts as inactive or inconclusive.

For CCN1C(=O)N[C@@H](c2ccc(Br)cc2)C(C(=O)OC)=C1C the results were GLP-1R agonist 12%, LDHA inh -1, p53 reactivation -6%, ClpP mod 2%, GLP1R cytotox inconclusive and GLP1R inv ag -1%.
Screening c1ccc(Nc2c(-c3ccco3)nc3ccccn23)cc1 returned GLP-1R agonist 15%, LDHA inh 2, p53 reactivation 9%, ClpP mod 25µM*, GLP1R cytotox -15% and GLP1R inv ag -26%.
COC(=O)c1cc(COc2ccc3oc(C)c(C(=O)OC(C)C)c3c2)c(C)o1 was read as GLP-1R agonist 12%, LDHA inh 0, p53 reactivation -2%, ClpP mod 2.5µM*, GLP1R cytotox 8% and GLP1R inv ag 0%.
`CC(C)N(Cc1nc(-c2ccc(Cl)cc2)no1)C(=O)/C=C/c1ccccc1` gave GLP-1R agonist 2%, LDHA inh 4, p53 reactivation 8%, ClpP mod -3%, GLP1R cytotox -1% and GLP1R inv ag 11µM*.
For CCOC(=O)c1oc2c(O)c(O)ccc2c(=O)c1-c1nncn1-c1ccccc1 the results were GLP-1R agonist 3%, LDHA inh 14, p53 reactivation 14%, ClpP mod 22µM*, GLP1R cytotox -3% and GLP1R inv ag 8%.
For COc1ccc(C(=O)Nc2cc3c(cc2N2CCCC2)n(C)c(=O)c(=O)n3C)cc1OC the results were LDHA inh 4, ClpP mod 32µM*, GLP1R cytotox -4% and GLP1R inv ag 4%.
Screening CC(C)c1cc(C(C)C)c(S(=O)(=O)N2c3ccccc3[C@@]3(Br)C[C@H]4C(=O)N[C@@H](Cc5ccccc5)C(=O)N4[C@@H]23)c(C(C)C)c1 returned GLP-1R agonist -5%, LDHA inh -1, ClpP mod -6%, GLP1R cytotox 5% and GLP1R inv ag 5.6µM*.
`Cc1nc(NC(=S)NC(=O)COc2ccccc2Cl)ccc1Br` gave GLP-1R agonist -11%, LDHA inh -6, p53 reactivation -6%, ClpP mod 28µM*, GLP1R cytotox -9% and GLP1R inv ag 9%.
For CC1CCCCN1S(=O)(=O)c1ccc(C(=O)Nc2ccccc2-c2nc3ccccc3[nH]2)cc1 (centres undefined) the results were GLP-1R agonist -6%, LDHA inh -4, p53 reactivation -6%, ClpP mod 13µM*, GLP1R cytotox -8% and GLP1R inv ag 3%.
For O=C(c1ccccc1Br)N(Cc1ccccc1)c1ccccc1 the results were GLP-1R agonist 15%, LDHA inh -4, p53 reactivation -1%, GLP1R cytotox 3% and GLP1R inv ag 8.9µM*.
COC(=O)C1=CNC=C(C(=O)OC)C1c1ccc(C(=O)OC)cc1 was read as GLP-1R agonist 7%, LDHA inh -3, p53 reactivation -1%, ClpP mod 28µM*, GLP1R cytotox 115% and GLP1R inv ag 0%.
Screening N#C/C(=C\c1ccc(-c2ccc(Br)cc2)o1)c1nc2ccccc2[nH]1 returned LDHA inh -9.
O=C(CSc1ccccc1)N(c1ccc(Br)cc1)c1nccs1 was read as GLP-1R agonist 13%, LDHA inh 0, p53 reactivation -10%, ClpP mod 0%, GLP1R cytotox -1% and GLP1R inv ag 11µM*.
Screening O=C(N/N=C/c1ccc[nH]1)c1sc2ccccc2c1Cl returned GLP-1R agonist 2%, LDHA inh -2, p53 reactivation inconclusive, ClpP mod 0%, GLP1R cytotox inconclusive and GLP1R inv ag 10µM*.
For CCN(CC)c1ccc(C(=O)O)cc1 the results were GLP-1R agonist -5%, LDHA inh -3, p53 reactivation -17%, ClpP mod -3%, GLP1R cytotox 9% and GLP1R inv ag 9%.
`COc1ccccc1-c1sc2ccccc2c1-c1ccc2c(c1)OCO2` gave GLP-1R agonist 3%, LDHA inh -7, ClpP mod inconclusive, GLP1R cytotox 2% and GLP1R inv ag 10µM*.
For COc1ccc(NC(=O)c2cc(S(=O)(=O)N3CCCC3)cn2C)cc1Cl the results were GLP-1R agonist -6%, LDHA inh -5, ClpP mod 51%, GLP1R cytotox -4% and GLP1R inv ag 12%.
Screening COc1ccc(Nc2cc(C(=O)NCCCN(C)Cc3ccccc3)c3ccccc3n2)cc1 returned LDHA inh 1, ClpP mod 33%, GLP1R cytotox -30% and GLP1R inv ag inconclusive.
Screening O=C(NCCn1cc(SCc2ccc(C(F)(F)F)cc2)c2ccccc21)c1ccccc1F returned GLP-1R agonist -13%, LDHA inh 0, ClpP mod -4%, GLP1R cytotox -11% and GLP1R inv ag inconclusive.
CC(C)(C)OC(=O)N1CCC(c2cc(-c3cccs3)n[nH]2)CC1 was read as GLP-1R agonist 21%, LDHA inh -8, p53 reactivation 2%, ClpP mod -1%, GLP1R cytotox -4% and GLP1R inv ag 10µM*.
CCC1(C)Cc2ccccc2-c2nc3n(c(=O)c21)CCS3 (centres undefined) was read as GLP-1R agonist 0%, LDHA inh -5, p53 reactivation -6%, ClpP mod inconclusive, GLP1R cytotox 6% and GLP1R inv ag inconclusive.
For COc1cc(Cl)c(CN2CCCC(CO)(Cc3cccc(Cl)c3)C2)cc1OC (centres undefined) the results were GLP-1R agonist 5%, LDHA inh 2, p53 reactivation 18%, ClpP mod 1%, GLP1R cytotox -14% and GLP1R inv ag 8.9µM*.
Screening Cc1csc(=O)n1CCC(=O)OCC(=O)c1c(N)n(CC(C)C)c(=O)n(C)c1=O returned GLP-1R agonist -6%, LDHA inh -5, p53 reactivation 4%, ClpP mod 0%, GLP1R cytotox 12% and GLP1R inv ag -19%.
For CC(=O)c1ccc(NC(=O)NC(=O)c2ccc(Cl)cc2)cc1 the results were LDHA inh 2.
O=C(CCl)N=c1sccn1Cc1ccc(Cl)cc1Cl was read as GLP-1R agonist 6%, LDHA inh 0, p53 reactivation -11%, GLP1R cytotox inconclusive and GLP1R inv ag 10µM*.
